GLP1R inv ag: inverse agonists of human GLP-1 receptor; HEK293 GLP-1R CRE-luciferase, luminescence, 24 h; GLP-1R form is constitutively active; Potency, µM (highest dose often 38.3 µM), for the others: at the top dose activity change, negative = inhibition, most hits filed as inhibitors; P43220; 410,000 tested, 1.6% active; also: potency is read from the fitted curve at half-maximal effect; % is scaled to controls: 0 for no effect and ±100 for the full control effect; nearly all actives have a fitted effect of over 55% in size
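Assay principle: reduced luminescence from a cAMP-responsive reporter in HEK293 cells co-expressing a constitutively active GLP-1R. Conditions: 24 hr compound incubation, 37 deg C, 5% CO2.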
TSHR antagonist: blocks TSH signaling through the human TSH receptor; TSHR-expressing cells, TSH-stimulated cAMP HTRF, 2 h; hits give low values; AID 504810; activity change, negative = inhibition, % at 11.5 µM; P16473; 330,000 tested, 0.2% active;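 active = activity change below a set negative limit, meaning inhibition stronger than a set level, cut at about -70% in these data; inconclusive = activity change between two set negative limits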; also: % is scaled to controls: 0 for no effect and ±100 for the full control effect
Target sequence (P16473 whole entry, looked up): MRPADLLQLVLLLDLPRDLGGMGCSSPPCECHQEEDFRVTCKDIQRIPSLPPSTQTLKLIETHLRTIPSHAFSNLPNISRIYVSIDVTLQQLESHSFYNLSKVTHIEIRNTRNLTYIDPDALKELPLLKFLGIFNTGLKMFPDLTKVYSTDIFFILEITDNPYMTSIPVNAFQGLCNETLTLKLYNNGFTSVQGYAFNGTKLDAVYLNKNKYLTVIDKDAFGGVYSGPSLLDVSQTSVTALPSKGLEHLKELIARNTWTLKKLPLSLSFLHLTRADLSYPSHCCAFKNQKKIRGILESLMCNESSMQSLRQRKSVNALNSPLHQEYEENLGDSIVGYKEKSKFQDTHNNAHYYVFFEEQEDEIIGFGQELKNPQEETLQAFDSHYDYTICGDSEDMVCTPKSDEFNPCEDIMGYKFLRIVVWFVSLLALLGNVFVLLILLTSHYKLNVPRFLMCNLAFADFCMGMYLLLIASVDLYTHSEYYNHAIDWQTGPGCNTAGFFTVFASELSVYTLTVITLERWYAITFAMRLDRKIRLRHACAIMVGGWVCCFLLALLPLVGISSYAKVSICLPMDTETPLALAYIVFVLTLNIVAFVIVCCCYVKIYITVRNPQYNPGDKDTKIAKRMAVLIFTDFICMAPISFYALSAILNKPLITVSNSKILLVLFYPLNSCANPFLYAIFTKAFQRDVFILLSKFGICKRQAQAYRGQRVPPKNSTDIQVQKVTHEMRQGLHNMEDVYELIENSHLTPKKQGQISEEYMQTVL
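TSHR-expressing cells were treated with compounds, then stimulated with TSH at EC80 (4nM final) for 2 hours at 37 deg C. Cellular cAMP was measured by HTRF competition between lysate cAMP and cAMP-d2 for a cryptate-labelled anti-cAMP antibody.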
GLP-1R agonist: agonists of human GLP-1 receptor; AID 624172; Potency, µM (doses to about 45.6 µM), for the others: at the top dose activation, actives largely listed as activators; HEK293 GLP-1R CRE-luciferase, luminescence, 4-6 h; cells express a hypersensitive GLP-1R form; P43220; 380,000 tested, 0.007% active; also: potency is read from the fitted curve at half-maximal effect; % of control where 0% means no effect
GLP1R cytotox: cytotoxic in the GLP-1 receptor inverse agonist counter-screen | HEK293 cAMP-luciferase reporter cells, luminescence, 24 h | Potency, µM (doses to about 38.3 µM), for inactives: top-dose activity change, negative = inhibition, most hits filed as inhibitors | 410,000 tested, 0.13% active;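 also: loss of luciferase light is scored as toxicity; potency is read from the fitted curve at half-maximal effect; % is scaled to controls: 0 for no effect and ±100 for the full control effect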
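Compound-treated cells are incubated 24 hr at 37 deg C under 5% CO2 after a 12 hour attachment period, then luciferase detection reagent is added and luminescence is measured following 12 min at room temperature; lowered signal indicates toxicity.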
PTHR1 agonist: PTHR1 (human) receptor agonism; Q03431; HEK293 GP2 PTHR1 cells, GloSensor cAMP luminescence, 1 h; Potency, µM (series often up to 115 µM), for inactives: top-dose activation, most hits filed as activators; 410,000 tested, 0.075% active; also: potency is read from the fitted curve at half-maximal effect; nearly all actives have a fitted effect of over 55% in size
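HEK-293-derived GP2 cells expressing PTHR1 and a GloSensor cAMP reporter, 3,000/well, plated overnight, given luciferin plus IBMX (each 0.5 mM as added) for 1 h at 37 °C, then compound for 1 h at 37 °C. Luminescence was read after 15 min at room temperature.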
Numbers without * were called inactive; i = inactive; ? = inconclusive; nt = no result given; ! = a repeat was not active; [ ] = remark or other dose. This is a sample that favours compounds with a hit; in the whole collection about 1.8% have one here. Unless noted, calls follow the shape of the dose curve; as a rule, active = well fitted curve in the direction sought with a large enough effect; inconclusive = small, poorly fitted or top-dose-only effect, or another doubt; inactive = no such curve, though single readings can be large; an effect the other way counts as inactive or inconclusive.

SMILES	GLP1R inv ag	TSHR antagonist	GLP-1R agonist	GLP1R cytotox	PTHR1 agonist
COc1ccc(OC)c(NC(=O)CN(Cc2ccc(F)cc2)C2CCCCC2)c1	3.5µM*	-8	8%	-11%	-24%
COc1ccccc1OCCOc1ccc(C(=O)c2ccccc2)cc1	8.9µM*	-3	4%	-10%	-24%
Cc1ccc(-c2c(C(=O)N/N=C/c3ccc4c(c3)OCO4)nnn2-c2nonc2N)cc1	10µM*	-14	4%	?	-8%
CC(C)Cn1c(CNC(=O)c2ccccc2)nc2ccccc21	14µM*	5	3%	-11%	-50%
CCOc1ccccc1N(C)C(=O)Cn1nc(Cc2ccncc2)c2ccccc2c1=O	-6%	nt	nt	4%	i
O=C(COc1ccccc1)Nc1nnc(SCc2cc(=O)n3cc(Cl)ccc3n2)s1	-8%	nt	nt	3%	8%
CCCN1CCN(c2cc3c(cc2F)c(=O)c(S(=O)(=O)c2ccc(CC)cc2)cn3CC)CC1	?	nt	nt	-14%	i
OCCN1CCN(c2nc(-c3ccccc3)c3cc(Cl)ccc3n2)CC1	3.5µM*	6	-20%	117%	-18%
O=C(Nc1ccc(Cl)c(Cl)c1)Nc1ccccc1C(=O)O	5.6µM*	-27	-6%	-7%	-34%
O=C1CN(C(=O)c2ccc(Br)o2)C(c2ccccc2)c2cc(Br)ccc2N1 (centres undefined)	7.1µM*	-26	-4%	-19%	-34%
CCN(CC)C(=O)c1sc(NC(=O)C(C)Sc2nc(-c3ccccc3)cc(C(F)(F)F)n2)c(C(=O)OC)c1C (centres undefined)	?	nt	nt	2%	-3%
CCOC(=O)C1(Cc2ccc(OC)cc2)CCN(C(=O)c2ccc3[nH]ccc3c2)CC1	4.5µM*	-3	1%	-12%	-32%
Cc1ccc(C(=O)COC(=O)CCC(=O)Nc2ccc(Oc3cc(C)ccc3C(C)C)cc2)cc1	?	nt	nt	1%	-3%
Cc1ccc(Cl)cc1NC1=C/C(=N\S(=O)(=O)c2cccs2)c2ccccc2C1=O	1µM*!	-76*	-11%	?	-33%[57.5 µM]
COc1ccc(CC(=O)NC(c2ccccc2)c2ccc(C)cc2)c(OC)c1 (centres undefined)	8.9µM*	-12	20%	-18%	-7%
COc1ccc(CCNC(=O)CCc2ccc(OC)cc2)cc1	10%	-2	-2%	3%	i
CC(C)c1ccc2oc(-c3cccc(NC(=O)c4ccc5c(c4)OCCO5)c3)nc2c1	-11%	nt	nt	19%	-11%
COC(=O)c1cccc(NC(=O)/C=C/c2ccc3c(c2)OCO3)c1	3.5µM*	-7	-19%	-21%	-30%
CCCCC(=O)N(C)c1c(CC)nc2c(OCc3ccccc3C)cccn12	11µM*	nt	9%	6%	-8%
CCc1cccc(C)c1NC(=O)CCS(=O)(=O)c1ccc2c(c1)oc(=O)n2C	-1%	nt	nt	25%	i
CC1=Nc2nc(N3CCCCCC3)c(C#N)c3c4c(nc(c23)N1)N(c1ccc2ccccc2c1)C(=O)C4	0.5µM*	nt	-6%	5%	i
CCOC(=O)c1c(CC(C)C)csc1NC(=O)c1ccccc1C(=O)O	11µM*	-7	-2%	-10%	-3%
Cc1ccc(NC(=O)Cn2cc(S(=O)(=O)NC(C)C)c(S(=O)(=O)NC(C)C)c2)cc1Cl	?	nt	nt	-24%	i
O=C(NCCN1CCN(c2ccccc2)CC1)Nc1cccc(Cl)c1	2.5µM*	8	23%	-19%	-10%
Oc1ccc(COc2cccc3ccccc23)c2cccnc12	nt	18	nt	nt	nt
SMILES	GLP1R inv ag	TSHR antagonist	GLP-1R agonist	GLP1R cytotox	PTHR1 agonist
COc1ccccc1NC(=S)NC1CCCCCCCCCCC1	?	-19	-5%	0.5µM*	i
CC(=NNc1ccc2ccccc2n1)c1ccccc1O	2.8µM*	nt	-21%	?	-29%
COc1ccc2cc(-c3cc(C(=O)O)c4ccccc4n3)ccc2c1	2.2µM*	54	-20%	14%	-12%[57.5 µM]
O=C(CCCN1C(=O)/C(=C/c2ccccc2)SC1=S)N1CCOCC1	8.9µM*	-1	3%	?	-20%
CCN(c1ccccc1)c1nnc(NC(=O)Nc2cccc(Cl)c2C)s1	-19%	nt	nt	-1%	i
CN(CC(=O)N1CCOCC1)Cc1c(Cl)cccc1NC(=O)c1ccccc1	nt	nt	-4%	nt	nt
O=C(CSc1nc2ccccc2n1Cc1ccc(F)c(Cl)c1)N1CCN(c2ccc(F)cc2)CC1	-6%	nt	nt	-1%	-63%
Cc1ccc(C(CNS(=O)(=O)c2ccc(Br)cc2)N2CCN(C)CC2)cc1 (centres undefined)	7.9µM*	0	-1%	-10%	-3%
CC(=O)NC(c1ccco1)c1cc(Cl)c2ccc(N3CCCCC3)nc2c1O (centres undefined)	nt	7	nt	nt	nt
C=CCn1c(NCc2cc(Cl)ccc2O)nc2ccccc21	11µM*	8	4%	-1%	-90%
O=C(Nc1ccc2c(c1)OCO2)c1cc(C2CCCCN2C(=O)c2ccc3c(c2)CCO3)on1 (centres undefined)	10µM*	nt	-2%	0%	-22%
CCc1ccccc1NC(=O)c1ccc2c(O)c(S(=O)(=O)c3ccccc3)c(=O)[nH]c2c1	3%	nt	nt	4%	i
COc1ccc(C(O)(CCC(C)C)C(CN2CCOCC2)c2ccc(Cl)cc2)cc1 (centres undefined)	?	-5	9%	?	-11%
Cc1cc(C)cc(NS(=O)(=O)c2ccc3[nH]cc(C(=O)NC4CCCCC4)c(=O)c3c2)c1	7.1µM*	nt	nt	-18%	-2%
O=c1c2sc(-c3ccccc3)cc2nc2n1CCC2	5µM*	-13	-18%	2%	-20%
Cc1ccsc1/C=N/Nc1nc(=O)[nH]nc1C	3.5µM*	0	0%	?	-13%
COc1cccc(NC(=O)C2CCN(S(=O)(=O)c3ccc4c(c3)NC(=O)CO4)CC2)c1	-20%	-6	-4%	-4%	i
O=C(CN1C(=O)C2(SCC(=O)N2c2cccc(F)c2)c2ccccc21)NCCc1ccccc1 (centres undefined)	4%	nt	-2%	-9%	-7%
O=C(Nc1cccc(Cl)c1)OCCOc1ccccc1	?	-7	19%	0%	-29%
O=C(NC1CC1)c1cc(F)c(F)cc1Cl	15%	-3	-3%	14%	-25%
CCCCCOc1ccc(/C=C/C(=O)Nc2sc(C(C)=O)c(C)c2C(=O)OCC)cc1OC	7%	nt	nt	-1%	i
CCOC(=O)C1(C)C=C(Nc2ccc(C(=O)O)cc2)C(=O)N1c1ccc(C(=O)O)cc1 (centres undefined)	-1%	nt	0%	4%	?
CC(=O)Nc1ccc(CNc2nc(NC(C)C)nc3cc(-c4ccccc4)sc23)cc1	11µM*	nt	-13%	?	-37%
Cc1csc(NC(=O)CSc2nnc3c4ccccc4nc(C(C)(C)C)n23)n1	?	-5	-4%	2.5µM*	-18%
COc1ccc(CC2(CO)CCN(CC3=Cc4cc(Cl)ccc4OC3)CC2)cc1	2.8µM*	-22	16%	?	-29%
